From article PMC4336329 (PLoS ONE, 2015)
The campaign covered roughly 310,000 compounds. About 14,000 (4.5%) showed an effect of 50% or more. The effect is printed as a negative number. Shown is part of a subset that was picked to be rich in strong results.
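Further: peak tail current of the secondary pulse compared with the same well before compound.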

What follows are compounds tested against human ether-à-go-go-related gene (hERG) potassium channel (human, UniProt Q12809) (assay: primary screen, population patch clamp on CHO cells stably expressing hERG; higher = less effect of the substance).
Chain of human ether-à-go-go-related gene (hERG) potassium channel (Q12809 whole entry, looked up): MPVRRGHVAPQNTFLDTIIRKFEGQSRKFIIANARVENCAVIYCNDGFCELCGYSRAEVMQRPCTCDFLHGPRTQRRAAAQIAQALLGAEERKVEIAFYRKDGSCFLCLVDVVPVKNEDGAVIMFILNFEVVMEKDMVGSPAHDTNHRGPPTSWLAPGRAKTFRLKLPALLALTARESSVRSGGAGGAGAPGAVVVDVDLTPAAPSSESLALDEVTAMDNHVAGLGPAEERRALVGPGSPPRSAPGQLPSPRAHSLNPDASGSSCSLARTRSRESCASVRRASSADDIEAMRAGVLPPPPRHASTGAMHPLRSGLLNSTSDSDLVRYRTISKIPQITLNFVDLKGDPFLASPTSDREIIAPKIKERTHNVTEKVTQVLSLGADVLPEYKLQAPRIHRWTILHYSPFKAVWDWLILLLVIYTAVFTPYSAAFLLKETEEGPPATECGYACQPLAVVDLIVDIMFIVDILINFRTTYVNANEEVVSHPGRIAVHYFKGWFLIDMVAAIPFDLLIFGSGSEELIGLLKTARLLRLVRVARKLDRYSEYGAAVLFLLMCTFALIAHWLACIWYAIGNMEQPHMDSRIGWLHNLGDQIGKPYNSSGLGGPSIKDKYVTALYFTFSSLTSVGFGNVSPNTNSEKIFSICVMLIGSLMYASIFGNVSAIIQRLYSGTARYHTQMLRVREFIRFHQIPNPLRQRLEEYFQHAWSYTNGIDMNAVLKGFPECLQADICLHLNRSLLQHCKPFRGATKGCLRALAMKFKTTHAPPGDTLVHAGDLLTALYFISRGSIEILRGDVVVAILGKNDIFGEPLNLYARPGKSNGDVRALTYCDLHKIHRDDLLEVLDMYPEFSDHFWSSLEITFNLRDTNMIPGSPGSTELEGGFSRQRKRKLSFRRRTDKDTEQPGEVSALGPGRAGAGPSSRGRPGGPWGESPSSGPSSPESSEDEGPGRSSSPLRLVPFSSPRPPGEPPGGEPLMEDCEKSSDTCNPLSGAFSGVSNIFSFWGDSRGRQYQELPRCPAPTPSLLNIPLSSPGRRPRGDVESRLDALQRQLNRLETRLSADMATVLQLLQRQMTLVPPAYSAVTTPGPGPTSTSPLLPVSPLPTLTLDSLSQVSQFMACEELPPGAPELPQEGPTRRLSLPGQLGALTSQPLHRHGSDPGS
CSc1ccc(CN(C)CC(=O)NC(C)c2ccccc2)cc1 (stereo not shown) was tested, and the “hERG current change (%, negative = inhibition) at 10uM” value was -83.9%.
For CC(C)(C)C(=O)Nc1ccc(-c2cc3cc(Cl)ccc3o2)cc1, the “hERG current change (%, negative = inhibition) at 10uM” value was 8.12%.
For CCN(CC)CCNC(=O)c1cc(-c2ccc(Br)s2)nc2ccccc12, the “hERG current change (%, negative = inhibition) at 10uM” value was -9.2%.
For C/C(CC(=O)Nc1ccc([N+](=O)[O-])cc1)=N/NC(=O)C1C2CCCCC21 (stereo not shown), the “hERG current change (%, negative = inhibition) at 10uM” value was -21.7%.
Cn1c(CCN2CCCCC2)nc2cc(NS(=O)(=O)c3ccc(F)cc3)ccc21 was tested, and the “hERG current change (%, negative = inhibition) at 10uM” value was -67.6%.
With Cc1onc(-c2ccccc2Cl)c1C(=O)Nc1ccc(-c2nnc3n2CCCCC3)cc1 the “hERG current change (%, negative = inhibition) at 10uM” value was -4.31%.
In the case of CCOC(=O)c1c(P(=O)(N2CCOCC2)N2CCOCC2)noc1N, the “hERG current change (%, negative = inhibition) at 10uM” value was -0.372%.
For COc1cc(NC(=O)CSc2nc(=O)n(CCCN3CCOCC3)c3c2CCC3)cc(OC)c1, the “hERG current change (%, negative = inhibition) at 10uM” value was -34.9%.
In the case of Cc1ccc(Cn2c(CN3CCN(C(=O)c4ccco4)CC3)nc3c2c(=O)n(C)c(=O)n3C)cc1, the “hERG current change (%, negative = inhibition) at 10uM” value was -54.2%.
In the case of Nc1c(-c2ccccc2)cnn1-c1cccc(Cl)c1, the “hERG current change (%, negative = inhibition) at 10uM” value was -12.3%.
For O=C(NCc1ccco1)C1CCCN(S(=O)(=O)c2ccc(Cl)cc2)C1 (stereo not shown), the “hERG current change (%, negative = inhibition) at 10uM” value was -13.2%.
O=C1c2cccc3c(Nc4ccccc4Cl)c([N+](=O)[O-])cc(c23)C(=O)N1CCO was tested, and the “hERG current change (%, negative = inhibition) at 10uM” value was -22.8%.
For OCCC1CN(Cc2cccn2-c2ccccn2)CCN1Cc1ccccc1 (stereo not shown), the “hERG current change (%, negative = inhibition) at 10uM” value was -76.5%.
COc1ccc(CCNC(=O)C/C(C)=N/NC(=O)C2CCCCC2)cc1OC was tested, and the “hERG current change (%, negative = inhibition) at 10uM” value was 8.79%.
For Cc1nc2n(n1)C(c1ccccc1)C1=C(CC(c3ccco3)CC1=O)N2 (stereo not shown), the “hERG current change (%, negative = inhibition) at 10uM” value was 11.4%.
Fc1ccc(Cn2nnnc2C(c2cccs2)N2CCCCCC2)cc1 (stereo not shown) was tested, and the “hERG current change (%, negative = inhibition) at 10uM” value was -11.2%.
In the case of CC(C)(C)C(=O)C[n+]1cccc(C(N)=O)c1.[Br-], the “hERG current change (%, negative = inhibition) at 10uM” value was 21%.
With CCC(=O)N1COC[C@@H]1Cc1ccccc1 the “hERG current change (%, negative = inhibition) at 10uM” value was 25.4%.
For CC(C)Cn1c(N)c(C(=O)COC(=O)c2cc(F)cc(F)c2)c(=O)n(C)c1=O, the “hERG current change (%, negative = inhibition) at 10uM” value was -42.1%.
With Cn1c(=O)n(C)c2cc([N+](=O)[O-])c(N3CCN(C(=O)C(C)(C)C)CC3)cc21 the “hERG current change (%, negative = inhibition) at 10uM” value was -8.56%.
For COc1cc(NC(=O)CSc2nnc3n2C(C)(C)Cc2ccccc2-3)cc(OC)c1, the “hERG current change (%, negative = inhibition) at 10uM” value was 10%.
For CCN(CC)CCn1c2c(c(SCC(=O)Nc3cc(C)ccc3C)nc1=O)CCC2, the “hERG current change (%, negative = inhibition) at 10uM” value was -61%.
COCCNC(=S)N/N=C/c1c2ccccc2cc2ccccc12 was tested, and the “hERG current change (%, negative = inhibition) at 10uM” value was 15.5%.
With O=C(c1cnn2c(C(F)F)cc(-c3ccccc3)nc12)N1CCCc2ccccc21 the “hERG current change (%, negative = inhibition) at 10uM” value was -3.45%.
For O=C(CN1CCN(S(=O)(=O)c2ccc(F)c(F)c2)CC1)Nc1ccccc1C(=O)NC1CC1, the “hERG current change (%, negative = inhibition) at 10uM” value was -72.3%.
COc1cc(OC)cc(C(=O)N2CCN(C(=O)COc3ccc4ccccc4c3)CC2)c1 was tested, and the “hERG current change (%, negative = inhibition) at 10uM” value was -64.8%.
In the case of O=C(CN1CCN(C(=O)C2CCCO2)CC1)Nc1cc(Cl)ccc1Cl (stereo not shown), the “hERG current change (%, negative = inhibition) at 10uM” value was -61.9%.
CC(C)CCNC(=O)CN(C(=O)CCC(=O)Nc1nccs1)c1ccc2c(c1)OCCO2 was tested, and the “hERG current change (%, negative = inhibition) at 10uM” value was -4.45%.
With COc1cc2c(-c3ccc(O)cc3)nc3c(c(C)nn3-c3ccccc3)c2cc1OC the “hERG current change (%, negative = inhibition) at 10uM” value was 11.5%.
COc1cccc(CNC(=O)c2ccc(Cl)c(S(=O)(=O)N3CCOCC3)c2)c1 was tested, and the “hERG current change (%, negative = inhibition) at 10uM” value was -19.5%.
With CCCCNC(=S)Nc1ccc(F)cc1 the “hERG current change (%, negative = inhibition) at 10uM” value was 20.6%.
CC(Oc1ccccc1)C(=O)NC1C(=O)N2C1SC(C)(C)C2C(=O)[O-].[K+] (stereo not shown) was tested, and the “hERG current change (%, negative = inhibition) at 10uM” value was 35.9%.
With Cc1cc(=O)n2ccsc2n1 the “hERG current change (%, negative = inhibition) at 10uM” value was 3.28%.
With COc1ccc(C(=O)CN2C(=O)c3ccccc3C2=O)cc1 the “hERG current change (%, negative = inhibition) at 10uM” value was 7.16%.
O=C(CCCn1c(=O)[nH]c2cc(Cl)ccc2c1=O)NCCCN1CCCC1 was tested, and the “hERG current change (%, negative = inhibition) at 10uM” value was 14.6%.
With O=S(=O)(c1ccccc1)c1nc(-c2ccco2)oc1NCc1cccnc1 the “hERG current change (%, negative = inhibition) at 10uM” value was -20.1%.
With CN1CCC(N(C)C(=O)c2ccccc2Nc2ccc(SC(F)F)cc2)CC1 the “hERG current change (%, negative = inhibition) at 10uM” value was -62.2%.
In the case of COc1ccc(-n2c(=S)[nH]c3ccccc32)cc1, the “hERG current change (%, negative = inhibition) at 10uM” value was 1.28%.
Cc1ccc(S(=O)(=O)N(Cc2ccc(Cl)cc2)c2ccccc2C(=O)NCc2ccco2)cc1 was tested, and the “hERG current change (%, negative = inhibition) at 10uM” value was -10.8%.
For CC(=O)c1ccc(N2CCN(C(=O)C3CCCN(c4ncnc5c4nc4n5CCCCC4)C3)CC2)cc1 (stereo not shown), the “hERG current change (%, negative = inhibition) at 10uM” value was -75.4%.
For O=C(C1CC1)N1CCc2cc(Br)cc(S(=O)(=O)N3CCN(c4ccccn4)CC3)c21, the “hERG current change (%, negative = inhibition) at 10uM” value was -17.5%.
In the case of Cc1ccc(N2C(=O)C3C4C=CC(CC4)C3C2=O)cc1Br (stereo not shown), the “hERG current change (%, negative = inhibition) at 10uM” value was 15.4%.
CCOC(=O)C1CCN(S(=O)(=O)c2cccc(-c3csc(C)n3)c2)CC1 was tested, and the “hERG current change (%, negative = inhibition) at 10uM” value was -53.5%.
